Source: PubChem
Only some compounds are listed: those with a hit (about 5% of all), similar ones and a draw of the others.
SENP7 block: blocks the human protease SENP7; hit rate 1.5% among 330,000; Q9BQF6; inhibition, % at 5 µM; recombinant SENP7, Z-RLRGG-aminoluciferin luminescence, 40 min;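 active = inhibition above about 50% at the single test dose, limit read from the data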;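 also: plate controls were DMSO with enzyme for no effect and no enzyme buffer wells for full effect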
AHR act: human AHR activation | AHR-responsive luciferase reporter cells, luminescence | P35869 | AID 2796 | activation, % at 5 µM | hit rate 2.5% among 320,000; in the data active = activation above about 47%;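 also: 0% = vehicle wells and 100% = reference agonist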
SENP8 block-1: SENP8 protease inhibition; hit rate 1.2% among 330,000; inhibition, % at 10 µM; Q96LD8; purified SENP8, Z-RLRGG-aminoluciferin cleavage, luminescence; in the data active = inhibition above about 50%
Target sequence (Q96LD8 whole entry, looked up): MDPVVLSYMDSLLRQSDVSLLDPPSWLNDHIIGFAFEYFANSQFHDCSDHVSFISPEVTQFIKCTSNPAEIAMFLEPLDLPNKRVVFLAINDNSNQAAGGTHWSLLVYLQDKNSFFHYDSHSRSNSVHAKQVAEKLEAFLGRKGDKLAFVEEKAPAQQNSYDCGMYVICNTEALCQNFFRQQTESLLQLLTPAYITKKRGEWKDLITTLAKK
SENP8 block-2: SENP8 (human) protease inhibition; recombinant SENP8, Nedd8 substrate fluorescence; inhibition, % at 20 µM; Q96LD8; hit rate 0.64% among 360,000; in the data active = inhibition mostly above about 40%, no sharp cut-off; inactive = mostly below about 27%
EBI2 block: EBI2 (human) antagonism; P32249; EBI2 beta-arrestin recruitment, luminescence, 7a,25-OHC stimulated; inhibition, % at 5 µM; hit rate 0.81% among 360,000; in the data active = inhibition above about 38%;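 also: enzyme fragment complementation signal reports receptor beta-arrestin coupling in cells; 0% = agonist plus DMSO wells and 100% = wells without agonist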
SENP6 block: SENP6 protease inhibition. Q9GZR1. Recombinant SENP6 catalytic domain, aminoluciferin luminescence. hit rate 1.8% among 330,000. inhibition, % at 10 µM;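 active = inhibition above about 50% at the single tested dose, limit read from the data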;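 also: plate controls were DMSO wells with enzyme for no effect and DMSO wells lacking enzyme for full effect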
SENP8 confirm: human SENP8 inhibition, confirmed | hit rate 40% among 6,200 | inhibition, % at 12.5 µM | shares compounds with SENP7 block | Recombinant SENP8, Z-RLRGG-aminoluciferin luminescence, 60 min;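 active = mean inhibition across replicates above about 50%, limit read from the data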
SENP6 confirm: confirmation of human SENP6 protease inhibitors. inhibition, % at 12.5 µM. recombinant SENP6, Z-RLRGG-aminoluciferin luminescence. AID 488915. hit rate 58% among 6,200. shares compounds with SENP7 block
SENP7 confirm: human SENP7 inhibition, confirmed | shares compounds with SENP7 block | recombinant SENP7, Z-RLRGG-aminoluciferin luminescence, 40 min | inhibition, % at 12.5 µM | hit rate 69% among 6,200 | AID 488917
Casp3 SENP sel: inhibits human caspase-3 in SENP selectivity test; shares compounds with SENP7 block; purified caspase-3, Z-DEVD-aminoluciferin luminescence, 60 min; inhibition, % at 12.5 µM; hit rate 60% among 6,200; AID 488918;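 active = mean inhibition above about 50%, limit read from the data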;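 also: plate controls were enzyme with DMSO for no effect and wells without caspase-3 for full effect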
Target sequence (P42574 28-227 limits assumed): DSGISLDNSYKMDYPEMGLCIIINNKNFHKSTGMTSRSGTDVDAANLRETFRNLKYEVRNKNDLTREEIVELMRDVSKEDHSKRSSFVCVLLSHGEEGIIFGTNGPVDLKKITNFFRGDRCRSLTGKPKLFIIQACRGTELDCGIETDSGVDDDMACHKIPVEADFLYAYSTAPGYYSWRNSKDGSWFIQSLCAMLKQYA
SENP luc ctr: interferes with luciferase luminescence in SENP counter-screen. shares compounds with SENP7 block. Pre-incubated SENP8/Z-RLRGG-aminoluciferin, luciferase luminescence interference. inhibition, % at 12.5 µM. hit rate 39% among 6,200;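 active = mean inhibition above about 50% when retested at one dose, limit read from the data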;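 also: plate controls were DMSO wells with completed reaction for no effect and substrate without enzyme for full effect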
* marks the source's active call; other numbers are inactive results; nt = no result given.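 The calls were made as follows, unless noted: active = mean inhibition above about 50% in the one-dose retest (limit read from the data); inactive = the rest.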

SMILES | SENP7 block | AHR act | SENP8 block-1 | SENP8 block-2 | EBI2 block | SENP6 block | SENP8 confirm | SENP6 confirm | SENP7 confirm | Casp3 SENP sel | SENP luc ctr
Cc1cc(C(=O)Nc2ccccn2)cs1 | 70.8* | -3.0 | 48.8 | 5.5 | -1.2 | 71.9* | 40.0 | 46.6 | 84.7* | 85.4* | 63.3*
CC1(C)CC(=O)c2sc(NC(=O)c3cccs3)nc2C1 | 66.4* | 1.2 | 52.2* | -57.3 | 1.0 | 80.1* | 62.9* | 63.6* | 87.8* | 86.6* | 44.0
CCc1ccc(C(=O)Nc2nc3ccccc3[nH]2)cc1 | 97.4* | 51.1* | 93.6* | 1.7 | 7.5 | 95.7* | 55.5* | 76.1* | 86.4* | 84.2* | 11.7
O=C(N/C=C/c1ccccc1)c1ccccc1 | 41.0 | 14.0 | 58.4* | -16.2 | -11.3 | 70.8* | -6.3 | 45.9 | 82.1* | 63.2* | 35.8
CCOc1ccc(NC(=O)/C=C/c2ccccc2)c([N+](=O)[O-])c1 | 14.1 | -0.9 | -8.1 | 32.2 | 8.0 | -14.0 | nt | nt | nt | nt | nt
Cc1cc(N2C(=O)C(O)=C(C(=O)c3ccc(C)o3)C2c2ccc([N+](=O)[O-])cc2)no1 (stereo unspecified) | 3.1 | 1.0 | 6.1 | 13.6 | 2.6 | 18.6 | nt | nt | nt | nt | nt
O=C(N/N=C/c1ccccc1Cl)c1ccc(F)cc1 | 36.8 | 0.4 | 8.7 | 7.5 | 6.3 | 69.2* | 1.7 | 15.7 | 8.5 | 48.1 | 44.5
Nn1c(SCC(=O)NC2CCCCCC2)nnc1-c1ccco1 | nt | nt | nt | 17.6 | -5.8 | nt | nt | nt | nt | nt | nt
O=C(c1ccc(Br)c(S(=O)(=O)N2CCOCC2)c1)N1CCN(C/C=C/c2ccccc2)CC1 | nt | nt | nt | 22.3 | 13.2 | nt | nt | nt | nt | nt | nt
O=C(CCS(=O)(=O)c1ccc(Cl)cc1)NC1CCCC1 | 9.9 | -0.4 | 1.1 | 10.7 | 1.4 | 6.3 | nt | nt | nt | nt | nt
COc1ccc(-c2nnc(SCc3ccccc3F)o2)cc1 | 67.1* | 10.3 | 53.3* | 14.8 | 5.6 | 69.2* | 68.3* | 70.0* | 89.2* | 48.7 | 50.6*
CCOc1ccc(NC(=O)c2[nH]c(C)c(C(C)=O)c2C)cc1 | 58.7* | 21.1 | 41.4 | 17.1 | 1.5 | 50.3* | 56.7* | 50.3* | 81.0* | 74.8* | 62.1*
O=C1/C(=C/c2ccc(F)cc2)CCC1C1CCCC1 (stereo unspecified) | 62.2* | -4.0 | 62.4* | 11.6 | 0.1 | 42.4 | 31.4 | 30.9 | 44.0 | 53.8* | 27.0
O=C(Nc1cccc(Cl)c1)c1nc[nH]c1C(=O)NCCCCNC(=O)c1[nH]cnc1C(=O)Nc1cccc(Cl)c1 | -4.9 | 2.2 | 6.7 | 15.1 | -8.3 | 10.6 | nt | nt | nt | nt | nt
COc1ccc(/C=N/OCC(=O)Nc2nc3ccccc3s2)cc1 | 54.1* | 4.5 | 53.4* | -0.5 | -7.4 | 78.4* | -6.9 | -6.0 | -2.4 | 4.3 | 6.1
N#C/C(=C\c1ccc(Cl)s1)C(=O)N1CCN(c2ccccc2)CC1 | 6.6 | -0.2 | -3.5 | 18.0 | 21.2 | 1.2 | nt | nt | nt | nt | nt
CCCc1cc(=O)[nH]c2nnc(SCC(=O)NC3CCCCC3)n12 | 12.2 | 0.8 | -7.0 | -3.3 | -15.3 | -13.0 | nt | nt | nt | nt | nt
COc1cccc(-c2nnc(-c3ccco3)o2)c1 | 55.4* | 51.3* | 49.0 | -110.9 | -14.2 | 66.7* | 57.8* | 56.1* | 87.0* | 80.2* | 65.0*
Cc1ccc(C(=O)NCCc2ccncc2)cc1 | -7.5 | 10.4 | -19.9 | 13.5 | -1.1 | -10.2 | nt | nt | nt | nt | nt
COc1ccc(C(C)(O)c2nc(-c3ccc4c(c3)OCO4)cs2)cc1 (stereo unspecified) | nt | nt | nt | 10.7 | -2.7 | nt | nt | nt | nt | nt | nt
COc1ccc(CN=C(C)c2c(C(F)(F)F)[nH]n(-c3nc4ccccc4s3)c2=O)cc1 | 91.3* | -1.4 | 49.5 | 7.9 | -4.3 | 85.2* | 17.0 | 15.9 | 20.6 | 50.1* | 54.2*
